From PubChem BioAssay (NCATS)
Values joined by “and” are separate entries in the source; they are usually repeats but may differ in a detail not shown here. Equal entries are not always repeated. Inconclusive results are not listed. A call without a number means that no potency is given here. Unmarked numbers belong to inactive results. Active and inactive are the calls of the source. Calls follow the shape of the dose curve; as a rule, active = well fitted curve in the direction sought with a large enough effect; inconclusive = small, poorly fitted or top-dose-only effect, or another doubt; inactive = no such curve, though single readings can be large; an effect the other way counts as inactive or inconclusive.

Experiments:
[1] = biological target: Glutathione peroxidase 1 (Homo sapiens) (UniProt P07203); assay: Primary qHTS Assay for Inhibitors of Recombinant Selenoprotein Glutathione Peroxidase 1 (GPX1) (AID 1845191); also: nearly all actives have a fitted effect of over 65% in size
Procedure, shortened: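 GR-coupled readout: NADPH consumption tracked by fluorescence, ex 340/em 450 nm, at t=0 and after 15 min at RT. Final mix 10 nM GPX1, 1 mM GSH, 0.5 mM CHP, 0.5 mM NADPH, 100 nM GR, 0.01% BSA, following 30 min enzyme–compound preincubation.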

[2] = biological target: Phospholipid hydroperoxide glutathione peroxidase GPX4 (Homo sapiens) (UniProt P36969); assay: Primary qHTS Assay for Inhibitors of Recombinant Selenoprotein Glutathione Peroxidase 4 (GPX4) (AID 1845192); also: nearly all actives have a fitted effect of over 65% in size
Procedure, shortened: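 Steps: GPX4 plus compound, 30 min RT; add GR/GSH/NADPH master mix; start with cumene hydroperoxide; read 340/450 nm fluorescence at 0 and 15 min. Finals were 200 nM GPX4, 1 mM GSH, 0.5 mM CHP, 0.5 mM NADPH, 100 nM GR.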

[3] = Quantitative High-Throughput drug screen in 47 multiple myeloma cell lines against the NCATS MIPE library collection: FR4_PLB cell viability assay (AID 1918924; also: nearly all actives have a fitted effect of over 35% in size; also: potency is read from the fitted curve at half-maximal effect)
Procedure, shortened: (§1)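 Steps: seed 500 cells per well; pin-transfer MIPE 4.0 library; incubate 48 h at 37C, 5% CO2, humidified; add CellTiter-Glo, 5 min room temperature; read luminescence.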

[4] = Quantitative High-Throughput drug screen in 47 multiple myeloma cell lines against the NCATS MIPE library collection: Delta47_JCRB cell viability assay (AID 1918925; also: nearly all actives have a fitted effect of over 45% in size; also: potency is read from the fitted curve at half-maximal effect)
Procedure, shortened: (§2)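 qHTS of the MIPE 4.0 collection: 500 myeloma cells/well, 48 h drug exposure at 37C in 5% CO2, then CellTiter-Glo for 5 min at room temperature before luminescence reading.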

[5] = Quantitative High-Throughput drug screen in 47 multiple myeloma cell lines against the NCATS MIPE library collection: EJM_DSMZ cell viability assay (AID 1918926; also: nearly all actives have a fitted effect of over 30% in size; also: potency is read from the fitted curve at half-maximal effect)
Procedure, shortened: as §2

[6] = Quantitative High-Throughput drug screen in 47 multiple myeloma cell lines against the NCATS MIPE library collection: AMO1_DSMZ cell viability assay (AID 1918927; also: nearly all actives have a fitted effect of over 30% in size; also: potency is read from the fitted curve at half-maximal effect)
Procedure, shortened: as §2

[7] = Quantitative High-Throughput drug screen in 47 multiple myeloma cell lines against the NCATS MIPE library collection: ARP1_JJKsccF8 cell viability assay (AID 1918928; also: nearly all actives have a fitted effect of over 40% in size; also: potency is read from the fitted curve at half-maximal effect)
Procedure, shortened: (§3)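 500 cells/well; MIPE 4.0 library pinned in; 48 h, 37 °C, 5% CO2; CellTiter-Glo ATP luminescence. Controls: DMSO = 100% viability, medium only = 0%.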

[8] = Quantitative High-Throughput drug screen in 47 multiple myeloma cell lines against the NCATS MIPE library collection: ARD_JJKsccE7 cell viability assay (AID 1918929; also: potency is read from the fitted curve at half-maximal effect)
Procedure, shortened: as §2

[9] = Quantitative High-Throughput drug screen in 47 multiple myeloma cell lines against the NCATS MIPE library collection: Karpas620_DSMZ cell viability assay (AID 1918959); also: nearly all actives have a fitted effect of over 30% in size; also: potency is read from the fitted curve at half-maximal effect
Procedure, shortened: as §1

[10] = Quantitative High-Throughput drug screen in 47 multiple myeloma cell lines against the NCATS MIPE library collection: KMM1_JCRB cell viability assay (AID 1918960); also: nearly all actives have a fitted effect of over 30% in size; also: potency is read from the fitted curve at half-maximal effect
Procedure, shortened: as §3

[11] = Quantitative High-Throughput drug screen in 47 multiple myeloma cell lines against the NCATS MIPE library collection: Karpas417_ECACC cell viability assay (AID 1918961); settings: Karpas417 myeloma viability, CellTiter-Glo ATP luminescence, 48 h; viability (% of DMSO): at 45.8 µM (top of the series); also: potency is read from the fitted curve at half-maximal effect
Procedure, shortened: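 CellTiter-Glo luminescence (ATP) after 48 h compound exposure, 37C/5% CO2; 500 cells/well; MIPE 4.0 approved/investigational drugs pinned in; DMSO = 100%, media only = 0% viability.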

[12] = Quantitative High-Throughput drug screen in 47 multiple myeloma cell lines against the NCATS MIPE library collection: KHM11_PLB cell viability assay (AID 1918962); also: nearly all actives have a fitted effect of over 35% in size; also: potency is read from the fitted curve at half-maximal effect
Procedure, shortened: as §1

[13] = Quantitative High-Throughput drug screen in 47 multiple myeloma cell lines against the NCATS MIPE library collection: JIM3_ECACC cell viability assay (AID 1918963; also: nearly all actives have a fitted effect of over 35% in size; also: potency is read from the fitted curve at half-maximal effect)
Procedure, shortened: as §1

[14] = Quantitative High-Throughput drug screen in 47 multiple myeloma cell lines against the NCATS MIPE library collection: JIM1_ECACC cell viability assay (AID 1918964; also: potency is read from the fitted curve at half-maximal effect)
Procedure, shortened: as §2

Sequence of Phospholipid hydroperoxide glutathione peroxidase GPX4 (Homo sapiens) (P36969 whole entry, looked up): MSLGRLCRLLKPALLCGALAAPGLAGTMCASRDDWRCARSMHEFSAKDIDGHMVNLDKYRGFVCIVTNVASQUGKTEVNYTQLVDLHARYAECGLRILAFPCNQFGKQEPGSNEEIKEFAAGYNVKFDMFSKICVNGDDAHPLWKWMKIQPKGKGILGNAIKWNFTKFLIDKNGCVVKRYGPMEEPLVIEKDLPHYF
Sequence of Glutathione peroxidase 1 (Homo sapiens) (P07203 whole entry, looked up): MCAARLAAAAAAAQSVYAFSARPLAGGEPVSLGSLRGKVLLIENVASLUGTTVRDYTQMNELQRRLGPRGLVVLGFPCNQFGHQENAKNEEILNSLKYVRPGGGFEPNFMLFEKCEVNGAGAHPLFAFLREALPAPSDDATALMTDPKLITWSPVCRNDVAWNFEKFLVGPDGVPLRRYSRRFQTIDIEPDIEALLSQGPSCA

Row | Structure (SMILES) | Potency [1] | Potency [2] | Potency [3] | Potency [4] | Potency [5] | Potency [6] | Potency [7] | Potency [8] | Potency [9] | Potency [10] | Potency [11] | Potency [12] | Potency [13] | Potency [14] | viability (% of DMSO) [11] | activity, negative = inhibition [1] | activity change, negative = inhibition [2]
1 | COc1cc(O)c2c(c1)C1OC1C[C@H](O)[C@H](O)C(=O)C=CC[C@H](C)OC2=O (some centres undefined) | inactive | inactive | 3320 nM (active) | 4180 nM (active) | 7430 nM (active) | 2960 nM (active) | 4690 nM (active) | 5900 nM (active) | 2640 nM (active) | 4180 nM (active) | 469 nM (active) | 296 nM (active) | 3720 nM (active) | 2960 nM (active) |  |  | 
2 | CCCCCCCCc1ccc(CCC(N)(CO)CO)cc1 | inactive | inactive |  | 5260 nM (active) | 23500 nM (active) | 8330 nM (active) | 10500 nM (active) | 14800 nM (active) | 8330 nM (active) | 6620 nM (active) | 6620 nM (active) | 8330 nM (active) | 13200 nM (active) | 5900 nM (active) |  |  | 
3 | CCn1c(=O)c2c(nc(C=Cc3ccc(OC)c(OC)c3)n2C)n(CC)c1=O | inactive | inactive | inactive | inactive |  |  | inactive |  | inactive |  | inactive |  |  |  |  |  | 
4 | N#Cc1c(NC(=O)c2cccc3ccccc23)sc2c1CCCC2 | inactive | inactive | 209 nM (active) | 418 nM (active) |  | 118 nM (active) | 418 nM (active) | 296 nM (active) |  | 296 nM (active) |  |  | 209 nM (active) | 187 nM (active) |  |  | 
5 | CC(C)(C)c1nc2c3cc[nH]c(=O)c3c3cc(F)ccc3c2[nH]1 | inactive | inactive | 833 nM (active) | 3320 nM (active) | 2960 nM (active) |  |  |  | inactive |  |  | 1480 nM (active) | 1870 nM (active) | inactive |  |  | 
6 | C[N+](C)([O-])CCNc1ccc(NCC[N+](C)(C)[O-])c2c1C(=O)c1c(O)ccc(O)c1C2=O | inactive | inactive | inactive |  |  | inactive | inactive |  | inactive | inactive |  |  | inactive |  |  |  | 
7 | CCCCCCCN(CC)CCCC(O)c1ccc(NS(C)(=O)=O)cc1 (centres undefined) | inactive | inactive | inactive |  |  | 23500 nM (active) | inactive | 20900 nM (active) |  | 20900 nM (active) |  |  |  |  |  |  | 
8 | C[C@H](NC(=O)[C@@H](O)c1cc(F)cc(F)c1)C(=O)N[C@@H]1C(=O)N(C)c2ccccc2-c2ccccc21 | inactive | inactive | inactive |  | inactive | inactive | inactive | inactive | inactive | inactive |  | inactive |  |  |  |  | 
9 | COc1ccc(Nc2cc(-c3cnc(N)nc3)nc(N3CCOCC3)n2)cn1 | inactive | inactive | 4180 nM (active) |  |  | 3720 nM (active) |  | 372 nM (active) | 2640 nM (active) | 590 nM (active) |  | 4180 nM (active) |  |  |  |  | 
10 | Cc1cnc(Nc2ccc(N3CCN(C)CC3)cc2)nc1Nc1cccc(S(=O)(=O)NC(C)(C)C)c1 | inactive | inactive |  | 1480 nM (active) | 3320 nM (active) | 1180 nM (active) | 3720 nM (active) | 590 nM (active) | 3720 nM (active) | 1660 nM (active) | 372 nM (active) | 1870 nM (active) | 3720 nM (active) | 662 nM (active) |  |  | 
11 | O=[N+]([O-])c1cn2c(n1)OC[C@@H](OCc1ccc(OC(F)(F)F)cc1)C2 | inactive | inactive | inactive | inactive | inactive |  | inactive | inactive | inactive | inactive |  | inactive | inactive | inactive |  |  | 
12 | C[C@@H]1C(=O)O[C@H]2CC34[C@H]5C[C@@H](C(C)(C)C)C36[C@H](OC(=O)[C@@H]6O)O[C@@]4(C(=O)O5)[C@]21O (some centres undefined) | inactive | inactive | inactive |  | inactive | inactive |  | inactive | inactive | inactive |  |  | inactive | inactive |  |  | 
13 | Cn1cc(CNCC2CCN(c3ncc(C(=O)NO)cn3)CC2)c2ccccc21 | inactive | inactive | 26.4 nM (active) |  | 52.6 nM (active) | 52.6 nM (active) | 16.6 nM (active) | 52.6 nM (active) | 105 nM (active) | 41.8 nM (active) | 16.6 nM (active) | 66.2 nM (active) | 132 nM (active) | 74.3 nM (active) |  |  | 
14 | O=c1ccn([C@@H]2O[C@H](CO)[C@H](O)[C@@H]2F)c(=O)[nH]1 | inactive | inactive | inactive |  |  |  | inactive | inactive | inactive | inactive | inactive |  | inactive |  |  |  | 
15 | COc1ccc(C[C@@H](C)[C@@H](C)Cc2ccc(OC)c(OC)c2)cc1OC | inactive | inactive | 118 nM (active) | 296 nM (active) |  |  | 132 nM (active) |  |  | 235 nM (active) |  | 148 nM (active) | 418 nM (active) |  |  |  | 
16 | c1cc(CN2CCCNCCNCCCNCC2)ccc1CN1CCCNCCNCCCNCC1 | inactive | inactive | inactive | inactive | inactive |  |  | inactive | inactive | inactive |  | inactive | inactive |  | 134% (active) |  | 
17 | COc1cc2ncnc(Nc3cccc(Br)c3)c2cc1OC | inactive | inactive | 1320 nM (active) | 1480 nM (active) |  | 3720 nM (active) |  | 16600 nM (active) |  | 14800 nM (active) |  | 16600 nM (active) | 2640 nM (active) |  |  |  | 
18 | OC[C@H]1OC(O)C[C@@H](O)[C@H]1O (some centres undefined) | inactive | inactive | inactive |  | inactive |  | inactive |  | inactive |  | inactive |  | inactive |  |  |  | 
19 | Nc1ccn(C[C@@H](CO)OCP(=O)(O)O)c(=O)n1 |  |  | inactive | inactive |  | inactive |  |  |  | inactive |  |  | inactive | inactive |  | -28.5% [at 0.4 µM] and -6.08% [at 9.52 µM] | 4.75% [at 0.409 µM] and -14.5% [at 9.73 µM]
20 | C#Cc1cccc(Nc2ncnc3cc(OCCOC)c(OCCO)cc23)c1 | inactive | inactive | 7430 nM (active) | 1050 nM (active) |  | 2350 nM (active) | 23500 nM (active) | 418 nM (active) |  | 4690 nM (active) | 526 nM (active) |  | 1870 nM (active) | 264 nM (active) |  |  | 
21 | Cc1ccc(-n2[nH]c(C)c(N=Nc3cccc(-c4cccc(C(=O)O)c4)c3O)c2=O)cc1C | inactive | inactive | 20900 nM (active) |  |  | inactive |  | inactive |  | inactive |  |  |  | 13200 nM (active) |  |  | 
22 | CCc1c(O)cc(O)c(C(=O)c2ccc(OCCN3CCOCC3)c(OC)c2)c1CC(=O)N(CCOC)CCOC | inactive | inactive | 1180 nM (active) | 1660 nM (active) |  | inactive |  |  |  | 935 nM (active) | inactive | 469 nM (active) | 833 nM (active) |  |  |  | 
